PubChem BioAssay (NCI)
Values joined by “and” are separate entries in the source; they are usually repeats but may differ in a detail not shown here. Identical values can stand only once. This is part of a sample that, as a whole, favours compounds with a hit. Of some 83,000 tested, about 20% had one in any assay.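 Percent growth is the endpoint: 0 to 100 indicates growth inhibition (40 means 60% inhibition), 0 means no net growth, and negative values indicate cell death.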 Active and inactive are the calls of the source.

Each molecule was assayed on MOLT-4 leukemia (assay: NCI-60 one-dose screen, 48 h (100 = growth as untreated, 0 = no growth, -100 = all killed)). Details: 10 µM unless noted.
Experimental: Growth inhibition of the MOLT-4 human tumor cell line is measured as a screen for anti-cancer activity. Cells are grown in 96 well plates and exposed to the test compound for 48 hours. Compounds are tested at a single concentration, which is 10^-5 M for most compounds. The reported endpoint is percent growth (GI% or GIPRCNT), where numbers from 0 - 100% represent growth inhibition, and numbers from -100% - 0 represent cell death. For example, a value of 40 represents 60% growth inhibition. A value of 0 means no net growth occurred over the course of the experiment. A value of -40 indicates 40% of cells at the beginning of the experiment died by the end of the experiment. A value of -100 means all cells are dead at the end of the experiment.
NCI-60 Human Tumor Cell Lines Screen was performed using the standard one-dose NCI protocol, which is described in more detail at https://dtp.cancer.gov/discovery_development/nci-60/default.htm.
Compounds with GIPRCNT values below 10 were considered active. Activity score was based on GIPRCNT using the following formula: […]
Score is 0 for GIPRCNT values of 100 or above, 50 for GIPRCNT values of 0, and 100 for GIPRCNT values of -100.

| SMILES | growth |
| --- | --- |
| CCOC(=O)c1cccnc1Nc1ccc(NC(=O)Nc2ccc(Cl)c(C(F)(F)F)c2)cc1 | 24.9% (inactive) |
| COc1cc(-c2nc(-c3ccccc3)[nH]c2-c2ccnc(NCCCNS(=O)(=O)c3ccc(C(F)(F)F)cc3)n2)ccc1Cl | -4.06% (active) and 16.3% (inactive) |
| O=C(Nc1cc(C(F)(F)F)cc(C(F)(F)F)c1)Nc1ccc2oc(=O)ccc2c1 | 19.7% (inactive) |
| O=C(/C=C/c1cccc(F)c1)c1cccc(OCCCCOc2cccc(C(=O)/C=C/c3cccc(F)c3)c2)c1 | 95% (inactive) |
| CCc1cc(O)ccc1Nc1cc(-c2ccc(-n3cccn3)cc2)[nH]n1 | 43.6% (inactive) |
| C(=N\Nc1nc(N/N=C/c2ccc3c(c2)OCO3)nc(N2CCCCC2)n1)/c1ccc2c(c1)OCO2 | 56.3% (inactive) |
| N#Cc1c(-c2ccc(Br)cc2)cc(-c2c[nH]c3ccccc23)nc1N | 41.4% (inactive) |
| O=C(/C=C/C=C/c1csc(Br)n1)NO | 75.3% (inactive) |
| Cc1cc(=O)oc2cc(OCCCOc3ccc(/C=C/C(=O)Nc4ccc(Br)cc4)cc3)ccc12 | 96.4% (inactive) |
| O=C1[C@@H]2Cc3c([nH]c4ccccc34)[C@@H](c3ccc(Cl)cc3)N2C(=O)CN1C1CCN(Cc2c(F)cccc2F)CC1 | 8.27% (active) |
| CC(C)(C)OC(=O)NCc1ccc(CNc2c([N+](=O)[O-])cnc3ccccc23)cc1 | 34.4% (inactive) |
| CN(C)S(=O)(=O)c1ccc(-c2nc(C(Cl)Cl)nc3cc(-c4ccccc4)nn23)cc1 | 63.4% (inactive) |
| C#Cc1cc(OC)c(C(=O)Nc2ccc(F)cc2C(=O)Nc2cccc(S(=O)(=O)C(F)(F)F)c2)cn1 | -32.9% (active) |
| Nc1cc(C(=O)N/N=C\c2ccc(OC(F)F)c(OC3CCCC3)c2)nn1CC(O)c1ccccc1 (stereo not given) | 78.5% (inactive) |
| Cn1c(SCC(=O)c2ccc(Br)cc2)nc2ccccc2c1=O | 99% (inactive) |
| N#CC1=C2NCCCNc3oc(nc3C#N)Cc3ccccc3CC(=N1)O2 | 84.1% (inactive) |
| COc1ccc(OC)c(NC(=O)CCCCCCNC(=O)C(O)(O)C(F)(F)F)c1 | 20% (inactive) |
| CS(=O)(=O)c1ccc(/C(=N/N=C(N)N)c2ccc(F)cc2)cc1 | 103% (inactive) |
| NC(=S)n1c(=O)n(-c2cccc(C(F)(F)F)c2)c(=O)c2cc(-c3ccc(F)cc3F)ccc21 | 0.58% (active) |
| NS(=O)(=O)c1nnc(/N=C/c2c(O)[nH]c3ccccc23)s1 | 126% (inactive) |

| SMILES | growth |
| --- | --- |
| CC/C(=C(/c1ccc(Cl)cc1)c1ccc(OCCN)cc1)c1ccccc1 | 84.1% (inactive) |
| COc1ccc2[nH]cc(-c3nn4cc(-c5ccncc5)nc4s3)c2c1 | 50.4% (inactive) |
| CN1CCC[C@]2(C)[C@H]3CC[C@@H]4[C@@H]5[C@H]6OC[C@@]5(CCC6(C)C)CC[C@@]4(C)[C@]3(C)CC[C@H]2C1(C)C | 37.7% (inactive) |
| CCOC(=O)c1ccc(NC2=CC(=O)C(C)=C(C)C2=O)cc1 | 41.3% (inactive) |
| COc1ccc2sc(NC(=O)CCCCCCNC(=O)C(O)(O)C(F)(F)F)nc2c1 | 13% (inactive) |
| CC1=C(C)C(=O)C(Nc2cccc(C(F)(F)F)c2)=C(Br)C1=O | -6.02% (active) |
| CC(=O)/C(N=Nc1ccc2oc(=O)ccc2c1)=C(\C)O | 16.4% (inactive) |
| FC(F)(F)c1cc(Br)cc(-c2cc(-c3ccc4c(c3)OCCO4)[nH]n2)c1 | 22.5% (inactive) |
| C/C(=N\NC(=O)Nc1ccccc1)c1nnn(-c2ccc([N+](=O)[O-])cc2)c1C | 103% (inactive) |
| O=C(CSc1nnc(-c2cccs2)n1-c1ccccc1)Nc1ccccc1 | 93.6% (inactive) |
| Cn1ncc2ncc(-c3ccc4ncc(C#N)c(N5CCc6cc(F)c(Cl)cc65)c4c3)cc21 | 12.6% (inactive) |
| C1=CC(c2nn3c(-c4ccccc4)nnc3s2)=Cc2ccccc2O1 | 39.2% (inactive) |
| CN1CCN(Cc2ccc(NC(=O)c3cncc(C#Cc4cnc5ccc(N)nn45)c3)cc2C(F)(F)F)CC1 | 7.21% (active) |
| Cc1ccc(Nc2nc(SC(C)C)nc(-c3ccccc3)c2C#N)cc1 | 100% (inactive) |
| Cn1cc(-c2nn3cc(-c4ccncc4)nc3s2)c2cc(F)ccc21 | 37.3% (inactive) |
| CCCCCN1C(=O)/C(=c2\sc3n(c2=O)C2C(NN=3)N(CC)C(=O)N2CC)c2cccc(C)c21 (stereo not given) | 53.1% (inactive) |
| C/C(=N\NC(=O)/C=C/CC(=O)O)c1nnn(-c2ccc([N+](=O)[O-])cc2)c1C | 105% (inactive) |
| COc1ccccc1/C=C/C(=O)c1nnn(-c2ccc(F)cc2)c1C | 45% (inactive) |
| CC[C@]12C=CCN3CC[C@]4(C(=C(C(=O)OC)C1)Nc1cc5c(cc14)[C@@H]1[C@H](O5)[C@@H](O)[C@@]4(CC)CC(C(=O)OC)=C5Nc6cc(O)ccc6[C@@]56CCN1C46)C32 (stereo not given in full) | 8.51% (active) |
| O=S(=O)(NCCCNc1nccc(-c2[nH]c(-c3ccccc3)nc2-c2ccc(F)c(O)c2)n1)c1cccc(F)c1 | 44.3% (inactive) |
